Data as given in PubChem BioAssay (EPA / NIEHS).
Records with an inconclusive call do not appear. Calls of active or inactive are those of the source. Rule for the calls: active = hit-call score of the fitted dose curve at least 0.9, where 1 is the maximum; inconclusive = response in the unintended direction; inactive = score below 0.9.

Each compound was assayed on glucuronosyltransferase (UGT1A1), UGT1A1 (gene 54658) (assay: CLD_UGT1A1_24hr: CellzDirect (CLD) Gene Expression Assay for glucuronosyltransferase (UGT1A1) at 24 hours (AID 2283696)).
Experimental: CLD_24hr is a cell-based, multiplexed-readout assay that uses hepatocyte, a human liver primary cell, with measurements taken at 24 hours after chemical dosing in a 96-well plate.CLD_UGT1A1_24hr is one of 16 assay component(s) measured or calculated from the CLD_24hr assay. It is designed to make measurements of mRNA induction, a form of inducible reporter, as detected with chemiluminescence signals by Quantitative Nuclease Protection Assay (qNPA) technology.Data from the assay component CLD_UGT1A1_24hr was analyzed at the endpoint, CLD_UGT1A1_24hr, in the positive analysis fitting direction relative to DMSO as the negative control and baseline of activity. Using a type of inducible reporter, gain-of-signal activity can be used to understand changes in the reporter gene as they relate to the gene UGT1A1. Furthermore, this assay endpoint can be referred to as a primary readout. To generalize the intended target to other relatable targets, this assay endpoint is annotated to the transferase intended target family, where subfamily is glucuronosyltransferase.
Human hepatocyte cultures were treated daily for two consecutive days with fresh dosing solutions containing appropriate concentrations of the 320 ToxCast chemicals (chemical identities were blinded to CellzDirect and other ToxCast collaborators), vehicle control (0.2% DMSO), and positive control inducers as summarized in Table 1. Due to the large number of treatment groups and chemicals examined, the ToxCast chemicals were divided into two groups (spanning two independent cultures of hepatocytes from separate donor preparations (Hu778: ToxCast plates 1 and 2; Hu776: ToxCast plates 3 and 4). Each preparation of human hepatocyte cultures was treated with respective vehicle control, medium only control, set of six positive controls/reference chemicals for the five hepatic receptor pathways, and a subset of eight of the ToxCast chemicals (indoxacarb, pyrithiobac-sodium, norflurazon, cyhalofop-butyl, methomyl, thiram, acetochlor, and propiconazole). These replicate data, coupled with internal replicates designed within the blinded ToxCast chemical library, provided additional data to evaluate interindividual differences between hepatocyte preparations and their potential impact on chemical profiles.Cell morphology and integrity were evaluated using phase-contrast microscopy as an indicator of hepatocyte cell health (Tyson & Green, 1987). Cultures for each treatment group (i.e., media, vehicle [0.2% DMSO], positive control inducers [multiple concentrations], and the ToxCast chemicals [multiple concentrations]) were observed and cell morphology was assessed relative to vehicle control cultures at each harvest time point (0, 6, 24, or 48 h). […] Images were evaluated at the conclusion of the study to assess changes in cell integrity and account for the effects of chemical exposure on uncharacteristic changes in concentration-dependent gene expression profiles. The results from these determinations of apparent cytotoxicity were annotated (yes/no) alongside the corresponding qNPA data for reference.At the conclusion of each treatment period, hepatocyte cultures (96-well) were washed with 1 volume of HBSS, lysed by addition of 25 ul ArrayPlate lysis buffer (HTG, Tucson, AZ), and 70 ul/well of Denaturation Oil, denatured by incubation at 95C for 10 min, and frozen at approximately -70C until analysis by nuclease protection assay (qNPA) (Roberts et al., 2007). For qNPA analysis, cell lysates were thawed at 50C for approximately 30 min, qNPA probes were added, and samples were incubated at 95C for 10 min to begin the detection process by denaturing the target RNA, dissociating the duplexes and secondary structure hybridization. At the conclusion of the hybridization period, S1 nuclease reagent was added to each sample to digest all nonprotected nucleotides at 50C for 60-90 min. […]

Structure (SMILES) | AC50 | outcome
CCCCOC(=O)C(C)Oc1ccc(Oc2ccc(C(F)(F)F)cn2)cc1 (stereo not given) | 20 µM (active) | 
N#CSCSc1nc2ccccc2s1 |  | inactive
COC(=O)c1cccc(C)c1S(=O)(=O)NC(=O)Nc1nc(OCC(F)(F)F)nc(N(C)C)n1 |  | inactive
CCC(C)OC(=O)N1CCCCC1CCO (stereo not given) |  | inactive
CN(C)C(=O)Nc1ccc(Cl)c(Cl)c1 |  | inactive
CCSC(=O)N(CC(C)C)CC(C)C |  | inactive
CCOC(=O)[C@H](C)Oc1ccc(Oc2nc3ccc(Cl)cc3o2)cc1 |  | inactive
COC(=O)c1ccc(CNS(C)(=O)=O)cc1S(=O)(=O)NC(=O)Nc1nc(OC)cc(OC)n1 |  | inactive
CCCCOCCOCCOCc1cc2c(cc1CCC)OCO2 |  | inactive
CCOC(=O)COc1cc(-n2ncc(C(F)(F)F)c(C)c2=O)c(F)cc1Cl |  | inactive
CCCCCCC(C)OC(=O)COc1nc(F)c(Cl)c(N)c1Cl (stereo not given) |  | inactive
CCCCC(CC)COC(=O)c1ccccc1C(=O)O (stereo not given) |  | inactive
CCN(CC)C(=O)c1cccc(C)c1 |  | inactive
COC(=O)c1c(Cl)nn(C)c1S(=O)(=O)NC(=O)Nc1nc(OC)cc(OC)n1 |  | inactive
Oc1ccc(C(c2ccc(O)cc2)C(Cl)(Cl)Cl)cc1 |  | inactive
CCCCC(CC)CN1C(=O)C2C3C=CC(C3)C2C1=O (stereo not given) |  | inactive
COc1c(Cl)ccc(Cl)c1C(=O)O |  | inactive
COc1nc(C)nc(NC(=O)NS(=O)(=O)c2ccccc2OCCCl)n1 |  | inactive
CCCCOC(=O)[C@@H](C)Oc1ccc(Oc2ccc(C(F)(F)F)cn2)cc1 |  | inactive
COC(=O)c1ccccc1S(=O)(=O)NC(=O)Nc1nc(OC(F)F)cc(OC(F)F)n1 |  | inactive

Structure (SMILES) | AC50 | outcome
CSC(=O)c1cccc2nnsc12 |  | inactive
CCC(O)=C1C(=O)CC(C(=O)O)CC1=O (stereo not given) |  | inactive
CCCN(CCC)c1c([N+](=O)[O-])cc(C(F)(F)F)c(N)c1[N+](=O)[O-] | 8.82 µM (active) | 
O=C(O)C1(C(=O)Nc2ccc(Cl)cc2Cl)CC1 | 20 µM (active) | 
COC(=O)c1ccc(I)cc1S(=O)(=O)NC(=O)Nc1nc(C)nc(OC)n1 |  | inactive
CCOC(=O)NCCOc1ccc(Oc2ccccc2)cc1 |  | inactive
CCCN(CCC)C(=O)SCC |  | inactive
CCCCCOC(=O)COc1cc(N2C(=O)C3=C(CCCC3)C2=O)c(F)cc1Cl |  | inactive
C=CCOC(Cn1ccnc1)c1ccc(Cl)cc1Cl (stereo not given) |  | inactive
CC(C)(c1ccc(O)cc1)c1ccc(O)cc1 |  | inactive
COC(=O)CSc1cc(N=c2sc(=O)n3n2CCCC3)c(F)cc1Cl | 3.17 µM (active) | 
OB(O)O |  | inactive
CCOC(=O)C(C)Oc1ccc(Oc2nc3ccc(Cl)cc3o2)cc1 (stereo not given) |  | inactive
CCNc1nc(N)nc(Cl)n1 |  | inactive
c1ccc(Nc2ccccc2)cc1 |  | inactive
CC1(C)C(C=C(Cl)Cl)C1C(=O)OCc1cccc(Oc2ccccc2)c1 (stereo not given) |  | inactive
C#CCOC(=O)[C@@H](C)Oc1ccc(Oc2ncc(Cl)cc2F)cc1 |  | inactive
COC(=O)c1ccccc1C(=O)O |  | inactive
CC(C)(C)[C@@H](O)[C@@H](Cc1ccc(Cl)cc1)n1cncn1 |  | inactive
CCCOC(=O)NCCCN(C)C |  | inactive
